The source of these data is PubChem BioAssay (Tox21).

Molecules are shown by their SMILES. A number with no mark means an inactive call. Inconclusive results are not listed. Calls of active or inactive are those of the source. Unless noted, calls come from the whole dose curve.

Assay [1] is described as follows: Nuclear factor erythroid 2-related factor 2/antioxidant responsive element (Nrf2/ARE) small molecule agonists: qHTS cell viability counter screen in human keratinocytes (AID 1919968; active = well fitted curve in the direction sought with a large enough effect in the repeat runs; an effect the other way counts as inactive or inconclusive; note: nearly all actives have a fitted effect of over 55% in size). Summed up:
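After a 5 h attachment period, ARE-reporter keratinocytes were dosed with compounds in DMSO and then cultured 23 h at 37 C. Cell viability came from CellTiter-Fluor signal read after a further 1 h.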
(In general: qHTS replaces the single test concentration by a dilution series.)

Assay [2] in a line: Nuclear factor erythroid 2-related factor 2/antioxidant responsive element (Nrf2/ARE) small molecule agonists: luciferase reporter gene qHTS assay in human keratinocytes (AID 1919969). Note: nearly all actives have a fitted effect of over 35% in size. Background: Reporter assays use an easily measured gene product as a stand-in for the process of interest.
The target in assay [3] is Gonadotropin-releasing hormone receptor (Homo sapiens) (UniProt P30968). In words: Human gonadotropin-releasing hormone receptor (GnRHR) small molecule agonists, calcium flux assay in GnRHR-HEK293 cells (AID 1920063). Note: nearly all actives have a fitted effect of over 35% in size. In outline:
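We seeded human GnRHR-expressing HEK293 cells for 18 hours, loaded them with calcium dye for an hour at 37 C, added test compounds, and recorded fluorescence intensity kinetically for three minutes.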

For assay [4], the target named is KiSS-1 receptor (Homo sapiens) (UniProt Q969F8). In words: Human kisspeptin (KISS1R) small molecule agonists, calcium flux assay in KISS1R-HEK293 cells (AID 1920064; active = well fitted curve in the direction sought with a large enough effect in the repeat runs; an effect the other way counts as inactive or inconclusive). Summed up: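 Kinetic calcium assay, 1 s sampling over 3 min at Ex/Em 480/540, in HEK293 cells engineered with human KISS1R; compounds delivered in DMSO after 1 h dye loading.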
Sequence of KiSS-1 receptor (Homo sapiens) (Q969F8 whole entry, looked up): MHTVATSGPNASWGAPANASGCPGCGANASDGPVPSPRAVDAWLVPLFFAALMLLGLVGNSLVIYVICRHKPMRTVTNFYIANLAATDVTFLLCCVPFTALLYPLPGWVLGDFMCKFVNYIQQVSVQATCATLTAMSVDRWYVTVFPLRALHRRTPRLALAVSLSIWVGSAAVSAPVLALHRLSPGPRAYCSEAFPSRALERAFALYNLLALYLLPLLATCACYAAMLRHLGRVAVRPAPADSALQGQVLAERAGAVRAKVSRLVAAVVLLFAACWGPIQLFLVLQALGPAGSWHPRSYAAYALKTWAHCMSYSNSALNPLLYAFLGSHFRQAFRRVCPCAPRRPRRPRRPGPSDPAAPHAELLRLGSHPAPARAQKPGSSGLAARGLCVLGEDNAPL
(In general: A change in cytosolic calcium serves as a functional read-out for many receptors and channels.)

The nature of assay [5]: G protein-coupled receptor (GPCR) small molecule agonists, calcium flux assay: HEK293 wild type cell line counter screen (AID 1920065). Summed up: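 Calcium-sensitive dye, loaded 1 h at 37 C into cells cultured 18 h, reports compound-evoked calcium release as fluorescence (Ex/Em 480/540), measured over 3 min. Agonist mode; 15-point titrations, triplicate.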
Assay [6] is described as follows: p53 small molecule agonists, cell-based qHTS assay with human liver microsomes (AID 1963577). Summed up: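 p53RE-bla reporter cells were pre-incubated 5 h at 37 C, then treated with compounds plus human liver microsomes (0.5 mg/mL final) and NADPH (0.5 mg/mL final) for 16 h at 37 C. Beta-lactamase activity was read by LiveBLAzer fluorescence after 2 h at room temperature.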

Assay [7] can be described thus: p53 small molecule agonists, cell-based qHTS assay with rat liver microsomes (AID 1963578). Summed up:
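p53RE-bla cells were exposed to compounds together with rat liver microsomes (0.5 mg/mL final) and NADPH (0.5 mg/mL final) for 16 h at 37 C, then read by LiveBLAzer beta-lactamase fluorescence after 2 h at room temperature.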

Assay [8] is described as follows: p53 small molecule agonists, cell-based qHTS assay with human liver microsomes: qHTS cell viability counter screen (AID 1963579). Note: nearly all actives have a fitted effect of over 45% in size. Summed up:
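p53RE-bla cells (4,000/well) were pre-incubated 5 h at 37 C, then given compounds in DMSO plus human liver microsomes (0.5 mg/mL final) and NADPH (0.5 mg/mL final) for 16 h at 37 C. Viability was read by CellTiter-Glo luminescence.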

A short description of assay [9]: p53 small molecule agonists, cell-based qHTS assay with rat liver microsomes: qHTS cell viability counter screen (AID 1963580). Note: nearly all actives have a fitted effect of over 45% in size. Summed up:
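p53RE-bla HCT-116 cells were exposed 16 h at 37 C to compounds with rat liver microsomes (0.5 mg/mL) and NADPH (0.5 mg/mL). Viability was measured in the same wells as ATP content by CellTiter-Glo luminescence.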

Assay [10] can be described thus: p53 small molecule agonists, cell-based qHTS assay: qHTS cell viability counter screen (AID 1963581). Note: nearly all actives have a fitted effect of over 45% in size. Summed up:
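Following 5 h attachment, HCT-116 p53RE-bla cells took up compound for 16 h at 37 C; the reporter was read with B/G FRET substrate (2 h RT), and viability then via CellTiter-Glo ATP luminescence.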

Assay [11] is described as follows: p53 small molecule agonists, cell-based qHTS assay (AID 1963582; active = well fitted activation curve with a large enough effect in the signal ratio in the repeat runs, not every such curve was filed as active; the % refers to the signal ratio; note: potency is the fitted concentration of half-maximal effect). In outline: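 In this cell-based concentration-response screen, a p53 response element drives beta-lactamase; cells received DMSO-borne compounds after 5 h culture and were incubated a further 16 h before FRET substrate development.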
Assay [12] is described as follows: cAMP Responsive Elements (CRE) small molecule agonists, cell-based qHTS assay (AID 1963590). In outline: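 A CRE-responsive beta-lactamase reporter in HEK 293T cells was used. Treatment ran 3 h at 37 C; detection used LiveBLAzer B/G FRET substrate for 2 h at room temperature.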
Assay [13] can be described thus: cAMP Responsive Elements (CRE) small molecule antagonists, cell-based qHTS assay (AID 1963591; active = well fitted inhibition curve with a large enough effect in the signal ratio in the repeat runs, not every such curve was filed as active; the % refers to the signal ratio). Summed up: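 HEK293T cells carrying a CRE-driven beta-lactamase reporter receive compound and NKH477 (0.25 uM final) for 3 h. Fluorescence from LiveBLAzer B/G FRET substrate is read after 2 h at room temperature.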
The target in assay [14] is Beta-2 adrenergic receptor (Homo sapiens) (UniProt P07550). In words: Adrenergic beta2 receptor (ADRB2) small molecule antagonists, cell-based qHTS assay (AID 1963592). Note: series mostly up to about 92 µM; nearly all actives have a fitted effect of over 50% in size. Summed up: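 Cells (CHO, stable ADRB2 overexpression) incubated 18-20hr at 37C; compounds added from DMSO; agonist mix (1nM isoproterenol, 100uM IBMX, 25uM Ro-20-1724) added; 0.5hr RT; d2-cAMP and anti-cAMP-cryptate added; 1hr RT; 665/615 nm read.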
Sequence of Beta-2 adrenergic receptor (Homo sapiens) (P07550 whole entry, looked up): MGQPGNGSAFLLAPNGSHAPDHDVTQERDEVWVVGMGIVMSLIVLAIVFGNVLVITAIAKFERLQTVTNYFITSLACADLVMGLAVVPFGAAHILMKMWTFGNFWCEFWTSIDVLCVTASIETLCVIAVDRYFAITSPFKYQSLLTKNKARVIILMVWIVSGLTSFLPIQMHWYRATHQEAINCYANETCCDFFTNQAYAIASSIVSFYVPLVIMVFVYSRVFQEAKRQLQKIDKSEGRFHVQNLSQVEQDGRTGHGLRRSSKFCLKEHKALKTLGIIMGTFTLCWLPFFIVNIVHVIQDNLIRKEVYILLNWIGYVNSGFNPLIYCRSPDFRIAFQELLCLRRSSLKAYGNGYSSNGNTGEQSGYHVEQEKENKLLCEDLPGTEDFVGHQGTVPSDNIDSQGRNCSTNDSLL

For assay [15] the target is unchanged. In words: Adrenergic beta2 receptor (ADRB2) small molecule agonists, cell-based qHTS assay (AID 1963593).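 Note: CHO cells stably overexpressing human ADRB2.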 Summed up: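 CHO cells stably over-expressing ADRB2 were plated overnight at 37C, then dosed with compounds plus a stimulation mix containing 100uM IBMX and 25uM Ro-20-1724 for 0.5hr at room temperature. cAMP was measured by HTRF competition, 1hr.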
Assay [16] has as its target D(2) dopamine receptor (Homo sapiens) (UniProt P14416). In words: Dopamine D2 receptor (DRD2) small molecule agonists, cell-based qHTS assay (AID 1963594). Note: nearly all actives have a fitted effect of over 35% in size. In outline:
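HEK293 cells stably expressing human DRD2, pre-treated with PDE inhibitor Ro20-1724 (0.1 mM final) and compound 10 min at room temperature, then stimulated with NKH477 (200nM […]) for 30 min. cAMP read by HTRF (665/620 nm).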

Assay [17] shares this target. In words: Dopamine D2 receptor (DRD2) small molecule antagonists, cell-based qHTS assay (AID 1963595; active = well fitted inhibition curve with a large enough effect in the signal ratio in the repeat runs, with a control signal flat; the % refers to the signal ratio). Summed up: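 Cells were plated and grown for 24 h at 37 °C. Ro20-1724 (0.1 mM final) went in first, then compound for 10 min. NKH477 (200 nM) with quinpirole (12 nM) followed for 30 min at RT, then HTRF detection reagents for 1 h.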
Assay [18] has as its target Muscarinic acetylcholine receptor M1 (Homo sapiens) (UniProt P11229). In words: Cholinergic receptor muscarinic 1 (CHRM1) small molecule agonists, cell-based qHTS assay (AID 1963589). Note: nearly all actives have a fitted effect of over 35% in size. In outline: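 Measures agonist-induced intracellular calcium rise. Stable human CHRM1 CHO line, 1 h dye load at 37 C, compounds from DMSO, kinetic fluorescence read.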

Sequence of Gonadotropin-releasing hormone receptor (Homo sapiens) (P30968 whole entry, looked up): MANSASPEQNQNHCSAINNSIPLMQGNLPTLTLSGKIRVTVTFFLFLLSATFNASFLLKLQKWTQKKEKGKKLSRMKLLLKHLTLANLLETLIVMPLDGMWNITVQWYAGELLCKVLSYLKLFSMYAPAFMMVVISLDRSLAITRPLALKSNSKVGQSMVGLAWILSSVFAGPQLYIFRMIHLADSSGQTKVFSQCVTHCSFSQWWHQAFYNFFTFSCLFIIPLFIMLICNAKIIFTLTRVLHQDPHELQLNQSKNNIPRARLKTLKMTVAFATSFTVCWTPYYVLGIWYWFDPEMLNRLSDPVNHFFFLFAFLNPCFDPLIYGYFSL
Sequence of D(2) dopamine receptor (Homo sapiens) (P14416 whole entry, looked up): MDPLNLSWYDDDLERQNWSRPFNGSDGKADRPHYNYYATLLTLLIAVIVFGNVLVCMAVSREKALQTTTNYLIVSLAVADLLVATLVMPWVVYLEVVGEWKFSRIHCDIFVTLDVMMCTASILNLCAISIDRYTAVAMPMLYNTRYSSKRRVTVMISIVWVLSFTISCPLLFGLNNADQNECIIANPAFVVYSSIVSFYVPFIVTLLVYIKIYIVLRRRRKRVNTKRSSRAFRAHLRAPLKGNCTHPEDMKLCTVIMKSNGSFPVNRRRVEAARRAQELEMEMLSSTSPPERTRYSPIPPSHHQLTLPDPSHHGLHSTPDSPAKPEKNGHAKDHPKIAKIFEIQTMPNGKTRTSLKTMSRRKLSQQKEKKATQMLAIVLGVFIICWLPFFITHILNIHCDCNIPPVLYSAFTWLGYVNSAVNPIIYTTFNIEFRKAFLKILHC
Sequence of Muscarinic acetylcholine receptor M1 (Homo sapiens) (P11229 whole entry, looked up): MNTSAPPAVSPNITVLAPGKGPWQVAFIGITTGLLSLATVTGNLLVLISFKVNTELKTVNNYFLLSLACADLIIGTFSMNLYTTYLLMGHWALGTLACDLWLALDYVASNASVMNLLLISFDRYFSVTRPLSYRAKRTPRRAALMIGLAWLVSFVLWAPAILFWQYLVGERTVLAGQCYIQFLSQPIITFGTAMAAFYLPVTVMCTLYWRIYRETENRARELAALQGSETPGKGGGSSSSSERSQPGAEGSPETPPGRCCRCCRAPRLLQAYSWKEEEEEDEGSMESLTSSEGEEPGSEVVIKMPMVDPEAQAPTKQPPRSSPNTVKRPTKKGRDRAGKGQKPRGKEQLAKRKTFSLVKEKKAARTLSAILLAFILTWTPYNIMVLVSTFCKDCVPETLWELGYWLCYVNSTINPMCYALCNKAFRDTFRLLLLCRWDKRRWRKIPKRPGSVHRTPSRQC

As for `CCCc1nn(C)c2c(=O)[nH]c(-c3cc(S(=O)(=O)N4CCN(C)CC4)ccc3OCC)nc12`, the Potency result in assay [1], in [2], in [3], in [6], in assay [7] and in assay [8] was “inactive” each time. Also, the Potency result in assay [9], in assay [10], in assay [11], in assay [12], in assay [13] and in assay [14] was “inactive” each time. For the same compound, the Potency result in [15], in [16] and in [17] was “inactive” each time. Moreover, the result in assay [4] and in assay [5] was inactive.
On to `CC(=O)OC[C@H]1O[C@@H](n2ncc(=O)[nH]c2=O)[C@H](OC(C)=O)[C@@H]1OC(C)=O`, for which the Potency result in [1], in assay [2], in assay [3], in assay [6], in assay [7] and in assay [8] was “inactive” each time. Besides, the Potency entry in assay [9], in assay [10], in [12], in [13], in assay [14] and in [15] was “inactive” in each case. Moreover, the Potency entry in [16] was “inactive”. Moreover, the result in assay [4] and in assay [5] was inactive. Moreover, in assay [11], the Potency is 0.5 µM (active).
Consider `Cc1cc(C(C)(C)C)cc(C)c1CC1=NCCN1`, for which the Potency entry in assay [1], in [2], in assay [3], in assay [6], in assay [7] and in assay [8] was “inactive” in each case. For the same compound, the Potency entry in [9], in assay [10], in [11], in assay [18], in [13] and in assay [14] was “inactive” in each case. The Potency entry in assay [16] is “inactive”. For the same compound, the outcome in [4] and in assay [5] was inactive.
For `C[n+]1ccccc1/C=N/O`, the Potency result in [1], in assay [2], in [3], in [6], in [7] and in assay [8] was “inactive” each time. The Potency result in assay [9], in assay [10], in assay [11], in assay [12], in [13] and in assay [14] was “inactive” throughout. In addition, the Potency result in assay [16] and in assay [17] was “inactive” in each case. Besides, the result in assay [4] and in assay [5] was inactive.
For `CN1CCN(C(c2ccccc2)c2ccccc2)CC1`, the Potency result in assay [1], in [2], in assay [3], in assay [6], in assay [7] and in [8] was “inactive” throughout. In addition, the Potency entry in assay [9], in assay [10], in assay [11], in assay [12], in [13] and in assay [14] was “inactive” in each case. Moreover, the Potency entry in [16] and in assay [17] was “inactive” throughout. Moreover, the outcome in [4] and in assay [5] was inactive.
Take `C[N+]1(C)[C@@H]2CC(OC(=O)[C@H](CO)c3ccccc3)C[C@H]1[C@@H]1O[C@@H]12` (some centres not stated): the Potency result in assay [1], in assay [2], in [3], in assay [6], in assay [7] and in assay [8] was “inactive” in each case. The Potency entry in assay [9], in assay [10], in assay [11], in [12], in [13] and in [14] was “inactive” each time. Besides, the Potency entry in assay [16] and in [17] was “inactive” each time. Moreover, the result in assay [4] and in assay [5] was inactive.
For `CCC(C)(CCCC(C)C)OC(C)=O` (configuration not stated), the Potency result in assay [1], in assay [2], in assay [3], in assay [6], in [7] and in assay [8] was “inactive” each time. Further, the Potency result in assay [9], in assay [10], in assay [11], in assay [13], in [14] and in assay [16] was “inactive” in each case. Also, the Potency result in assay [17] is “inactive”. For the same compound, the result in assay [4] and in assay [5] was inactive.
On to `CN1CCC(=C2c3ccccc3CC(=O)c3sccc32)CC1`, for which the Potency result in assay [1], in [2], in [3], in assay [6], in [7] and in assay [8] was “inactive” throughout. Further, the Potency result in assay [9], in [10], in assay [11], in assay [12], in assay [13] and in assay [14] was “inactive” each time. The Potency entry in assay [16] and in assay [17] was “inactive” each time. The outcome in assay [4] and in [5] was inactive.
